Results filed as inconclusive are left out. Calls of active or inactive are those of the source. Calls come from the whole dose curve; as a rule, active = well fitted curve in the direction sought with a large enough effect in the repeat runs; inconclusive = weak or mixed curves; inactive = no such curve, though single readings can be large; an effect the other way counts as inactive or inconclusive.
Assays:
[1] = qHTS RealTime-Glo MT Cell Viability Assay in HepG2 cells - 40 hour (AID 1224870); note: nearly all actives have a fitted effect of over 50% in size
How it was run: (§1)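 HepG2 cells mixed with RealTime-Glo MT reagents (NanoLuc plus cell-permeant prosubstrate) were seeded at 600 cells/well, incubated 5 h at 37 C/5% CO2, then pinned with compounds in DMSO; nonlytic luminescence tracked viability during 40 h treatment.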

[2] = A CellTox Green Cytotoxicity Assay to monitor cytotoxicity in HEK293 cells - 40 hour (AID 1224871); note: nearly all actives have a fitted effect of over 45% in size
How it was run: (§2)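 Read-out: fluorescence of a cell-impermeant cyanine dye staining DNA of dead cells, proportional to cytotoxicity. HEK293, 600 cells/well with reagent, compound (23 nL DMSO) added after 5 h; reads at 0, 8, 16, 24, 32, 40 h.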

[3] = qHTS RealTime-Glo MT Cell Viability Assay in HEK293 cells - 16 hour (AID 1224872); note: top concentration of the series differs between compounds; nearly all actives have a fitted effect of over 50% in size
How it was run: (§3)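 Viability tracked continuously by luminescence as live cells reduce a prosubstrate for NanoLuc; HEK293 cells preincubated 5 h, compound-treated at 37 C, and read at 0, 8, 16, 24, 32 and 40 h.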

[4] = qHTS RealTime-Glo MT Cell Viability Assay in HepG2 cells - 8 hour (AID 1224873); note: nearly all actives have a fitted effect of over 55% in size
How it was run: as §1

[5] = A CellTox Green Cytotoxicity Assay to monitor cytotoxicity in HEK293 cells - 24 hour (AID 1224875); note: series mostly up to about 77 µM; nearly all actives have a fitted effect of over 45% in size
How it was run: as §2

[6] = A CellTox Green Cytotoxicity Assay to monitor cytotoxicity in HepG2 cells - 16 hour (AID 1224876); note: nearly all actives have a fitted effect of over 45% in size
How it was run: (§4)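 HepG2, 600 cells/well premixed w/ CellTox Green; 5 h settle, 37 C/5% CO2; pintool cpd add (DMSO); 37 C, 40 h; fluorescence read at 0, 8, 16, 24, 32, 40 h.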

[7] = qHTS RealTime-Glo MT Cell Viability Assay in HepG2 cells - 32 hour (AID 1224877); note: nearly all actives have a fitted effect of over 55% in size
How it was run: (§5)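 Viability was tracked continuously by NanoLuc luminescence from prosubstrate reduced by living HepG2 cells, at successive time points over 40 h of compound exposure. Cells with reagent were preincubated 5 h at 37 °C before compound addition.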

[8] = qHTS RealTime-Glo MT Cell Viability Assay in HEK293 cells - 0 hour (AID 1224880); note: top concentration of the series differs between compounds; nearly all actives have a fitted effect of over 45% in size
How it was run: (§6)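 Luminescence readout at each listed time point; HEK293, 600 cells/well, RealTime-Glo MT reagent added with cells; compounds pinned (23 nL in DMSO) after 5 h at 37 C; continuous culture at 37 C.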

[9] = A CellTox Green Cytotoxicity Assay to monitor cytotoxicity in HEK293 cells - 32 hour (AID 1224881); note: nearly all actives have a fitted effect of over 40% in size
How it was run: as §2

[10] = A CellTox Green Cytotoxicity Assay to monitor cytotoxicity in HepG2 cells - 0 hour (AID 1224882); note: nearly all actives have a fitted effect of over 35% in size
How it was run: as §4

[11] = A CellTox Green Cytotoxicity Assay to monitor cytotoxicity in HEK293 cells - 8 hour (AID 1224884); note: nearly all actives have a fitted effect of over 35% in size
How it was run: as §2

[12] = qHTS RealTime-Glo MT Cell Viability Assay in HepG2 cells - 16 hour (AID 1224885); note: nearly all actives have a fitted effect of over 50% in size
How it was run: as §5

[13] = qHTS RealTime-Glo MT Cell Viability Assay in HEK293 cells - 24 hour (AID 1224886); note: top concentration of the series differs between compounds; nearly all actives have a fitted effect of over 50% in size
How it was run: as §3

[14] = qHTS RealTime-Glo MT Cell Viability Assay in HEK293 cells - 8 hour (AID 1224887)
How it was run: as §6

[15] = qHTS RealTime-Glo MT Cell Viability Assay in HepG2 cells - 0 hour (AID 1224889); note: nearly all actives have a fitted effect of over 50% in size
How it was run: as §5

[16] = A CellTox Green Cytotoxicity Assay to monitor cytotoxicity in HepG2 cells - 24 hour (AID 1224878); note: nearly all actives have a fitted effect of over 45% in size
How it was run: as §4

[17] = A CellTox Green Cytotoxicity Assay to monitor cytotoxicity in HepG2 cells - 40 hour (AID 1224879); note: nearly all actives have a fitted effect of over 40% in size
How it was run: as §4

[18] = A CellTox Green Cytotoxicity Assay to monitor cytotoxicity in HepG2 cells - 32 hour (AID 1224883); note: nearly all actives have a fitted effect of over 50% in size
How it was run: as §4

[19] = A CellTox Green Cytotoxicity Assay to monitor cytotoxicity in HEK293 cells - 16 hour (AID 1224888); note: nearly all actives have a fitted effect of over 35% in size
How it was run: as §2

[20] = qHTS RealTime-Glo MT Cell Viability Assay in HEK293 cells - 40 hour (AID 1224874); conditions: RealTime-Glo luminescence; max response: hits give low values; note: nearly all actives have a fitted effect of over 50% in size
How it was run: as §6
% is set by controls: 0 for no effect and ±100 for the full control effect.

CCCCc1ccc2cccc(S(=O)(=O)O)c2c1
inactive: Potency [1] | Potency [2] | Potency [3] | outcome [4] | Potency [5] | Potency [6] | Potency [7] | outcome [8] | Potency [9] | Potency [10] | Potency [11] | outcome [12] | Potency [13] | Potency [14] | Potency [15]

CCCCCCOC(=O)c1ccccc1O
inactive: Potency [1] | Potency [2] | Potency [3] | outcome [4] | Potency [5] | Potency [6] | Potency [16] | Potency [17] | outcome [8] | Potency [9] | Potency [10] | Potency [18] | outcome [12] | Potency [13] | Potency [14] | Potency [19] | Potency [15]

C1=C\CC/C=C\CC/C=C\CC/1
inactive: Potency [1] | Potency [2] | Potency [3] | outcome [4] | Potency [5] | Potency [6] | Potency [16] | Potency [17] | Potency [9] | Potency [10] | Potency [18] | Potency [11] | Potency [13] | Potency [14]

OC1OC[C@@H](O)[C@H](O)[C@H]1O (some centres not stated)
inactive: Potency [1] | Potency [2] | Potency [3] | outcome [4] | Potency [5] | Potency [6] | Potency [16] | Potency [17] | Potency [9] | Potency [10] | Potency [18] | Potency [11] | Potency [13] | Potency [14]

CCC(C(=O)NC(N)=O)c1ccccc1 (configuration not stated)
inactive: Potency [1] | Potency [2] | Potency [3] | outcome [4] | Potency [5] | Potency [6] | Potency [7] | Potency [16] | Potency [17] | Potency [9] | Potency [10] | Potency [18] | Potency [11] | outcome [12] | Potency [13] | Potency [14] | Potency [19] | Potency [15]

CC(C)(O)Cc1ccccc1
inactive: Potency [1] | Potency [2] | Potency [3] | outcome [4] | Potency [5] | Potency [6] | Potency [7] | Potency [16] | Potency [17] | outcome [8] | Potency [9] | Potency [10] | Potency [18] | Potency [11] | outcome [12] | Potency [14] | Potency [19] | Potency [15]

C=C[Si](OC)(OC)OC
inactive: Potency [1] | Potency [2] | Potency [3] | outcome [4] | Potency [5] | Potency [6] | Potency [7] | Potency [16] | Potency [17] | outcome [8] | Potency [9] | Potency [10] | Potency [18] | Potency [11] | outcome [12] | Potency [13] | Potency [14] | Potency [19] | Potency [15]

CC(C)(C)N(CCO)CCO
inactive: Potency [1] | Potency [2] | Potency [3] | outcome [4] | Potency [6] | Potency [7] | Potency [16] | Potency [17] | outcome [8] | Potency [9] | Potency [10] | Potency [18] | Potency [11] | Potency [13] | Potency [14] | Potency [19] | Potency [15]

CN(C)CCOC(c1ccc(Cl)cc1)c1ccccn1 (configuration not stated)
inactive: Potency [1] | Potency [2] | Potency [3] | outcome [4] | Potency [6] | Potency [7] | Potency [16] | Potency [17] | outcome [8] | Potency [9] | Potency [10] | Potency [18] | Potency [11] | outcome [12] | Potency [13] | Potency [14] | Potency [15]

O=C(O)c1ccccc1-c1ccc(C(F)(F)F)cc1
inactive: Potency [1] | Potency [2] | Potency [3] | outcome [4] | Potency [5] | Potency [6] | Potency [16] | Potency [17] | outcome [8] | Potency [9] | Potency [10] | Potency [18] | Potency [11] | outcome [12] | Potency [13] | Potency [14] | Potency [15]

C(=C(c1ccccc1)c1ccccc1)c1ccccc1
inactive: Potency [1] | Potency [2] | Potency [3] | max response [20] 7.28% | Potency [5] | Potency [6] | Potency [7] | Potency [16] | Potency [17] | outcome [8] | Potency [9] | Potency [18] | Potency [11] | Potency [13] | Potency [14] | Potency [19] | Potency [15]

CCCOc1ccccc1-c1nc2n[nH]nc2c(=O)[nH]1
inactive: Potency [1] | Potency [2] | Potency [3] | outcome [4] | Potency [5] | Potency [6] | Potency [16] | Potency [17] | outcome [8] | Potency [9] | Potency [10] | Potency [18] | Potency [11] | outcome [12] | Potency [14] | Potency [19] | Potency [15]

O=C(O)C(O)[C@H](O)[C@@H](O)[C@H](O)[C@H](O)CO (some centres not stated)
inactive: Potency [1] | Potency [2] | Potency [3] | outcome [4] | Potency [5] | Potency [6] | Potency [7] | Potency [16] | Potency [17] | outcome [8] | Potency [9] | Potency [10] | Potency [18] | Potency [11] | outcome [12] | Potency [13] | Potency [14] | Potency [19] | Potency [15]

CC(CCO)CCCC(C)(C)O (configuration not stated)
inactive: Potency [1] | Potency [2] | Potency [3] | outcome [4] | Potency [5] | Potency [6] | Potency [7] | Potency [16] | Potency [17] | outcome [8] | Potency [9] | Potency [18] | Potency [11] | outcome [12] | Potency [13] | Potency [14] | Potency [19]

OCc1ccccn1
inactive: Potency [1] | Potency [2] | Potency [3] | max response [20] 11.2% | Potency [5] | Potency [6] | Potency [7] | Potency [16] | Potency [17] | outcome [8] | Potency [9] | Potency [10] | Potency [18] | Potency [11] | outcome [12] | Potency [13] | Potency [14] | Potency [19] | Potency [15]

CC(C)[C@H](N)C(=O)OCCOCn1cnc2c(=O)[nH]c(N)nc21
inactive: Potency [1] | Potency [2] | Potency [3] | outcome [4] | Potency [6] | Potency [7] | Potency [16] | Potency [17] | outcome [8] | Potency [9] | Potency [10] | Potency [18] | Potency [11] | outcome [12] | Potency [13] | Potency [14] | Potency [19]

Source: PubChem BioAssay (Tox21)
